This is a sample that favours compounds with a hit; in the whole collection about 27% have one here.
CYP2C9 inhib: human CYP2C9 inhibition; CYP2C9 Supersomes, luciferin-H conversion, luminescence; inhibition, % at 5 µM; 20% of 96,000 active; P11712;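 active means blocking of liver enzyme CYP2C9 beyond about 50% at 5 µM, limit read from the data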
CYP2C9 act: activators of human CYP2C9; P11712; recombinant CYP2C9, luciferin-H conversion, luminescence; stronger effect = higher value; factor 1 = untreated enzyme, 0 = blocked; activation factor at 5 µM; 1.4% of 96,000 active;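 active means activation factor of 2 or more for CYP2C9 at a 5 µM dose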;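 further: 0 = sulfaphenazole-blocked wells and 1 = vehicle-only wells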
Cav32 inh: human Cav3.2 channel inhibition, primary screen; B-score at 10 µM; AID 449739; 4% of 100,000 active; Cav3.2-expressing cells, Fluo-4 calcium fluorescence FDSS; stronger effect = lower value;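 active means single-dose well whose peak fluorescence ratio is a statistical outlier from its plate by either plate-standardised score or position-corrected B-score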
CYP2C19 inhib: inhibitors of human CYP2C19. CYP2C19 Supersomes, luciferin-H EGE luminescence, 30 min. inhibition, % at 5 µM. 21% of 96,000 active. AID 778;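 active means CYP2C19 inhibition above a set limit at 5 µM in the primary screen, cut at about 50% in these data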;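 further: plate controls were negative control wells for no effect and 2.5 mM tranylcypromine positive control for full effect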
Target sequence (P33261 whole entry, looked up): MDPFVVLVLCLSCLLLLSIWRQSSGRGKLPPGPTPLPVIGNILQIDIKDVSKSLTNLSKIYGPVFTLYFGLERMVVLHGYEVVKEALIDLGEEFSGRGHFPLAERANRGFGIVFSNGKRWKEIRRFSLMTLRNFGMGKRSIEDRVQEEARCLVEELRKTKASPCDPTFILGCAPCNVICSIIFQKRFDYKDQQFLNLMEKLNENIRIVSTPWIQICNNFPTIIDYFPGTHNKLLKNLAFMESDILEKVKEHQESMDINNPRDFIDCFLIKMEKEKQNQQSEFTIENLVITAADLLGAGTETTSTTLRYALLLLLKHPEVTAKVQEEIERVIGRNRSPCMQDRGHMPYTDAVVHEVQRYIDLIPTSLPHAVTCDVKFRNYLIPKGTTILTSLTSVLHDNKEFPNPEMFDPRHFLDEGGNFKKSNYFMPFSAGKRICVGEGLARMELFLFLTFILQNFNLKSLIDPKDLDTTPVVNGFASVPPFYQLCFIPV
CYP2C19 act: increases human CYP2C19 enzyme activity; P33261; recombinant CYP2C19, luciferin-H EGE luminescence; stronger effect = higher value; 0 = fully inhibited enzyme, 1 = untreated enzyme; activation factor at 5 µM; 96,000 tested, under 10 active;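 active means activation factor of at least 2 at 5 µM in the primary screen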;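 further: 0 = wells with 2.5 mM tranylcypromine and 1 = vehicle-only wells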
Numbers without * were called inactive; nt = no result given.

SMILES | CYP2C9 inhib | CYP2C9 act | Cav32 inh | CYP2C19 inhib | CYP2C19 act
Clc1ccc(CSc2nnc(-c3c[nH]c4ccccc34)o2)cc1 | 20 | 0.8 | 0.56 | 5 | 1
CC(NC(=O)c1cc2ccccc2o1)c1cccs1 (stereo not drawn) | 69* | 0.3 | -1.3 | 82* | 0.2
CCOC(=O)c1ccc(CNC(=O)Cn2nnc(-c3ccc(C)cc3)n2)o1 | 60* | 0.4 | -1.6 | 18 | 0.8
Cc1cc(N2CCC(C)CC2)nc2cccc(O)c12 | -205 | 3* | -2.2 | 23 | 0.8
COCCNC(=O)C1(C)Oc2ccccc2NC1=O (stereo not drawn) | 11 | 0.9 | -0.58 | 10 | 0.9
C=CCNS(=O)(=O)CC12CCC(CC1=O)C2(C)C (stereo not drawn) | -4 | 1 | 0.29 | 6 | 0.9
CCOC(=O)O[C@]1(C(=O)OCCl)CC[C@H]2[C@@H]3CCC4=CC(=O)C=C[C@]4(C)[C@H]3[C@@H](O)C[C@@]21C | nt | nt | -0.15 | nt | nt
CCOc1cc(CNCCCN2CCOCC2)cc(Br)c1OCC(=O)Nc1cccc(C(F)(F)F)c1 | 9 | 0.9 | 1.5 | 12 | 0.9
Cc1cc(OCC(=O)N2CCCC2)ccc1Cl | 20 | 0.8 | -0.0027 | 85* | 0.2
c1csc(-c2nnsc2-c2nc3ccccc3[nH]2)c1 | 27 | 0.7 | -0.58 | 73* | 0.3
CN(CCNC(=O)Cn1c(=O)sc2ccccc21)Cc1ccccc1 | -10 | 1.1 | 1.8 | 40 | 0.6
Cc1sc2nc(SCc3nnc(-c4cccs4)o3)n(C3CCCC3)c(=O)c2c1C | 83* | 0.2 | -3.5 | 26 | 0.7
CCc1c(C)c(C#N)c2nc3ccccc3n2c1NCc1ccco1 | 71* | 0.3 | -2.4 | 42 | 0.6
O=C(CSc1nnc(COc2ccc(Cl)cc2)o1)N1c2ccccc2CCc2ccccc21 | 74* | 0.3 | -2.4 | 28 | 0.7
CS(=O)(=O)N(Cc1ccccc1)c1ccccc1C(=O)O | -12 | 1.1 | 0.96 | -18 | 1.2
O=C1CSC(c2ccccc2F)N1c1ccccc1 (stereo not drawn) | nt | nt | -5.2 | nt | nt
C/C(=C\C(=O)c1ccc(Cl)cc1)NCc1ccc2c(c1)OCO2 | 26 | 0.7 | -0.43 | 25 | 0.8
COc1cc(C)nc(OCCNS(=O)(=O)c2cc(C)ccc2C)n1 | -87 | 1.9 | 0.72 | 82* | 0.2
O=C(OCC(=O)N1CCCc2ccccc21)c1ccc(Br)o1 | 51* | 0.5 | -0.29 | 85* | 0.1
COc1ccc(CC(=O)Nc2cc(Cl)ccc2O)cc1 | 59* | 0.4 | -1.6 | 92* | 0.1
O=C(O)/C=C/C(=O)Nc1ccccc1C(=O)Nc1ccccc1 | 4 | 1 | 1.8 | -48 | 1.5
CCn1c2ccccc2c2cc(NC(=O)N3CCOCC3)ccc21 | -43 | 1.4 | 0.68 | 52* | 0.5
Cc1nnc(-c2cnn(-c3ccccc3)c2N)n1Cc1ccccc1 | -10 | 1.1 | 0.69 | -1 | 1
CC(Cc1ccccc1)C(=O)N(C)Cc1cccnc1 (stereo not drawn) | nt | nt | 0.027 | nt | nt
COc1cccc(-c2nn(-c3ccccc3)cc2C(=O)Nc2nccs2)c1 | 46 | 0.5 | -5.2* | 18 | 0.8
SMILES | CYP2C9 inhib | CYP2C9 act | Cav32 inh | CYP2C19 inhib | CYP2C19 act
C=CCSc1nnc2nc3[nH]c4c(C)cccc4c3nn12 | 3 | 1 | 0.16 | -4 | 1
O=C(CSCCO)Nc1nccs1 | -24 | 1.2 | -0.1 | 6 | 0.9
COc1cc(NC(=O)CCN2CCN(c3ccccc3F)CC2)cc(OC)c1 | 63* | 0.4 | -0.37 | 34 | 0.7
O=C(c1ccccc1)C1CCc2occc2C1=O (stereo not drawn) | 6 | 0.9 | 0.29 | 24 | 0.8
COc1cc(OC)cc(C(=O)N2CCC(n3c(C)nc4cc(F)ccc43)CC2)c1 | 67* | 0.3 | nt | 15 | 0.9
COc1ccc(-n2nnnc2SCC(=O)Nc2cccc(C)n2)cc1OC | 58* | 0.4 | 1.9 | 26 | 0.7
CCNC(=O)C1CC(=O)N(c2ccc(Br)cc2)C1 (stereo not drawn) | 7 | 0.9 | -1.1 | 70* | 0.3
CCOC(=O)N1CCN(C(=O)C(NS(=O)(=O)c2cccc3nsnc23)c2ccccc2)CC1 (stereo not drawn) | 73* | 0.3 | 0.2 | -9 | 1.1
Cc1nc(C)n(C(C)CC(=O)O)n1 (stereo not drawn) | nt | nt | -0.031 | nt | nt

Screening data from PubChem.
